# The list is not random: actives were taken first. Their share in the collection is about 4.3%.
# FAS-TE inh = FAS thioesterase domain inhibitors, primary screen, biochemical, fluorescence intensity, uHTS | hit rate 0.67% among 360,000 | AID 602261, 2012 | inhibition, % at 15 µM | Fatty acid synthase (Homo sapiens), P49327 | recombinant FAS-TE, OMFH fluorogenic substrate, fluorescence endpoint;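 active = compounds whose normalised, plate-corrected inhibition of enzyme fluorescence in the single-dose primary screen is 50% or more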
# sPLA2-III inh = human group III sPLA2 inhibitors, primary screen, biochemical, QFRET, BODIPY PC-A2 liposome substrate; Group 3 secretory phospholipase A2 (Homo sapiens), Q9NZ20; QFRET BODIPY PC-A2 liposome hydrolysis, fluorescence; inhibition, % at 12.2 µM; hit rate 0.56% among 370,000;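 active = inhibition above mean plus 3 SD of compounds lying within the high and low control bounds, cut at about 19% in these data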
# ADAM10 inh = human ADAM10 inhibitors, primary screen, biochemical, QFRET, HTS | Disintegrin and metalloproteinase domain-containing protein 10 (Homo sapiens), O14672 | recombinant ADAM10, EDANS/DABCYL FRET peptide cleavage, 3 h | hit rate 0.62% among 370,000 | inhibition, % at 7 µM;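 active = inhibition above a per-campaign cutoff equal to the mean of compounds falling between control-based bounds plus 3 SD, cut at about 20% in these data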
# ADAM17 inh = ADAM17 inhibitors, primary screen, biochemical, QFRET; Disintegrin and metalloproteinase domain-containing protein 17 (Homo sapiens), P78536; recombinant ADAM17, EDANS/DABCYL FRET peptide cleavage; inhibition, % at 6.95 µM; hit rate 0.83% among 370,000; AID 720648, 2013;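 active = inhibition above the mean of compounds lying between control limits plus 3 SD, set per campaign, cut at about 8.5% in these data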
# Target sequence (P78536 215-824 limits assumed): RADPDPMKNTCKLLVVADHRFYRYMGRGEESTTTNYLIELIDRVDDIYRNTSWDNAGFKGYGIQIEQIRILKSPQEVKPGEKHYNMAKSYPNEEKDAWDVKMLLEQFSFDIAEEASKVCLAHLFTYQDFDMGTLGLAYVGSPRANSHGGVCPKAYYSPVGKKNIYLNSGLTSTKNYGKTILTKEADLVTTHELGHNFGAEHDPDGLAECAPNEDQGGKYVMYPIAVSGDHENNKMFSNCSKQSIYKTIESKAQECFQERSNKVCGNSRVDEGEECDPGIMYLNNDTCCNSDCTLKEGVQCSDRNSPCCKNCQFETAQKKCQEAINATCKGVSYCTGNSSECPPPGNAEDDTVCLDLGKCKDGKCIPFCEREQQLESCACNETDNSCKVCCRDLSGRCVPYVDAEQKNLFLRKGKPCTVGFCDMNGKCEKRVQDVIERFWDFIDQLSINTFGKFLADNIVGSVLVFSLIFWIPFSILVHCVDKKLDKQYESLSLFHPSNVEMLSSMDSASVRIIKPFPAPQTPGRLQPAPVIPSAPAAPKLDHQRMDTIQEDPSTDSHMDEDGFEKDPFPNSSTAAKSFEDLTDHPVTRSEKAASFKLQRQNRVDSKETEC
# GRIN3A LBD mod = binders of NR3A ligand-binding domain, primary screen, biophysical, differential scanning fluorimetry, uHTS | Tm shift relative to glycine control, % at 25 µM | NR3A LBD differential scanning fluorimetry, Tm shift; 0% = protein alone, 100% = glycine-bound protein | hit rate 2.5% among 340,000 | AID 1259313, 2017 | Glutamate receptor ionotropic, NMDA 3A (GRIN3A) ligand-binding domain;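 active = melting temperature shift of at least 10% of the positive control shift, at one fixed dose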
# ADAM10 confirm = human ADAM10 inhibitors, confirmation, biochemical, QFRET, triplicate | shares compounds with ADAM10 inh | ADAM10 QFRET peptide cleavage, EDANS fluorescence | AID 743208, 2013 | inhibition, % at 6.95 µM | hit rate 1% among 2,100;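 active = inhibition above about 20% chosen separately for each screening run, limit read from the data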
# ADAM17 counter = ADAM17 inhibitors, counter-screen for ADAM10 exosite inhibitor project, biochemical, QFRET, high throughput; shares compounds with ADAM10 inh; ADAM17 QFRET peptide cleavage, EDANS fluorescence; inhibition, % at 6.95 µM; hit rate 0.5% among 2,100;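 active = mean triplicate inhibition above the solvent-only control wells' mean plus 3 SD, cut at about 12% in these data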
# Numbers stand for hits; . = inactive; / = no result given.
SMILES,FAS-TE inh,sPLA2-III inh,ADAM10 inh,ADAM17 inh,GRIN3A LBD mod,ADAM10 confirm,ADAM17 counter
O=C(N/C=N/OCc1ccc(Cl)cc1Cl)NOCc1ncc(C(F)(F)F)cc1Cl,.,.,20.2,11.5,.,.,.
O=C(CSc1nnc(-c2cnccn2)n1-c1ccccc1)c1ccccc1Br,/,.,.,.,/,/,/
COc1ccccc1C(=O)NC1CCCCN(Cc2cccc(Cl)c2)C1=O (configuration not stated),/,.,.,.,/,/,/
C=CCN=C1NC(CCc2ccccc2)C(C(=O)OC)=C(C)N1Cc1cccc(C(F)(F)F)c1 (configuration not stated),/,.,.,.,/,/,/
O=C(NCCN1C(=O)C2C3C=CC(C3)C2C1=O)c1cc(F)cc(F)c1 (configuration not stated),/,.,.,.,/,/,/
CC1CC(C)CN(C(=S)SCc2nc(N)nc(Nc3ccccc3)n2)C1 (configuration not stated),.,.,28,.,.,.,.
COc1ccc(-c2nc(-c3ccccc3)c(-c3cc([N+](=O)[O-])ccc3C)[nH]2)cc1O,.,.,30.7,.,.,.,.
Cc1cc(C)c2c(=O)n(CC(=O)NCCCN3CCN(c4ccccc4F)CC3)sc2n1,/,/,/,/,.,/,/
CC(C)(C)c1ccc(-c2ccc3c(c2)S(=O)(=O)c2ccccc2C3=O)cc1,.,.,.,.,.,/,/
COCCn1ccc2c(OCC(=O)Nc3cc(OC)ccc3OC)cccc2c1=O,.,.,.,.,.,/,/
CCc1nnc(NC(=O)CSc2ccc(-c3ccc(-n4cccn4)cc3)nn2)s1,.,.,54,.,35,.,.
COC(=O)C[C@@H]1CC[C@H]2[C@@H](COc3ccc(NC(=O)Nc4cccc(F)c4)cc3C(=O)N2C)O1,/,.,.,.,/,/,/
O=C(Nc1ccc(N2CCCC2)cc1)c1ccc(Cl)cc1Cl,.,.,20.3,.,.,.,.
CCCC/C(O)=C1\C(=O)CC(C)(C)CC1=Nc1ccc(OC)cc1,.,.,41.5,.,.,.,.
CCn1nc(C)c(C(=O)Nc2cc(Oc3cc(C)cc(C)c3)cc([N+](=O)[O-])c2)c1C,.,.,21,.,.,.,.
COC(=O)[C@]12CCCCC=C1N(Cc1ccc3c(c1)OCO3)C(=O)[C@H](CC(=O)NCC1CCCCC1)C2,/,.,.,.,/,/,/
ON=C1c2ccccc2-c2ccc(Br)cc21,.,.,26,.,.,.,.
COCCCN1C(=O)[C@H](CC(=O)NCCC(C)C)[C@]2(C(=O)OC)CCCCC=C12,/,.,.,.,/,/,/
C=CCN1C(=O)[C@@H](CC(=O)NCCC(C)C)[C@]2(C(=O)OCC)CCCCC/C=C/12,/,.,.,.,/,/,/
Cn1c(CO)c(-c2ccccc2)c2cc([N+](=O)[O-])ccc21,.,.,.,.,.,/,/
CC(=O)N(c1nc2ccccc2s1)N1C(=O)c2ccccc2C1=O,/,.,.,.,/,/,/
CCOc1cc(C=NN2CCN(Cc3ccc(C)cc3)CC2)ccc1O,/,.,.,.,/,/,/
O=C(C1CC1)N1N=C(c2cccc(Br)c2)CC1(O)C(F)(F)F (configuration not stated),.,.,81,.,.,.,.
CC(C)NC(=O)c1c(CSc2ccc(Cl)cc2)noc1C(=O)NCc1ccccc1,.,.,21.6,.,.,.,.
CCOC(=O)c1c(CN2CCN(c3ccccc3)CC2)oc2cc(Br)c(O)cc12,.,.,20.8,.,.,.,.
SMILES,FAS-TE inh,sPLA2-III inh,ADAM10 inh,ADAM17 inh,GRIN3A LBD mod,ADAM10 confirm,ADAM17 counter
O=C(NCC1CCCO1)c1nn2c(c1Cl)NC(c1ccc(F)cc1)CC2C(F)(F)F (configuration not stated),.,.,.,.,.,/,/
O=C(CSc1nnc(SCc2ccccc2)s1)NNC(=S)Nc1ccccc1,.,.,23.7,.,.,.,.
Cc1cccc(NC(=O)c2cc3n(n2)C(C(F)(F)F)CC(c2ccc4c(c2)OCO4)N3)c1 (configuration not stated),.,.,21.7,.,.,.,.
O=C1C(=Cc2cn(-c3ccccc3)nc2-c2ccc(OCc3ccccc3F)cc2)SC(=S)N1CCS(=O)(=O)O,.,.,26.3,.,/,.,.
O=C(NC1=N[C@@]2(C=C3CCCCC3n3c(=O)n(-c4ccccc4)c(=O)n32)CN1Cc1ccccc1)c1ccccc1 (some centres not stated),/,.,.,.,/,/,/
O=C(NC1CC[C@@]23CCCN2C(=O)CCC[C@H]3C1)c1ccccc1 (some centres not stated),/,.,.,.,/,/,/
CC1(c2ccc(OC(F)F)cc2)NC(=O)N(CC(=O)Nc2ccccc2)C1=O (configuration not stated),.,.,.,.,.,/,/
Nc1[nH]c(C(=O)c2ccccc2)c(-c2ccccc2C(F)(F)F)c1C(=O)c1c[nH]c2ccccc12,/,.,.,.,/,/,/
N#Cc1c(-c2ccccc2)c(-c2ccccc2)n(Cc2ccco2)c1NC(=O)c1cccs1,.,.,20,.,.,21,.
COc1cc(/C=N/NC(=O)c2cc(-c3cccc(OC(C)C)c3)nc3ccccc23)ccc1O,.,.,27.6,.,11.0,.,.
CN(C)CCNC(=S)Nc1ccc(-c2nc3ccccc3[nH]2)cc1,.,.,.,.,.,/,/
COC(=O)[C@]12C[C@H](CC(=O)NCCc3ccccc3OC)C(=O)N(CCc3ccc(OC)c(OC)c3)C1=C[C@H](COCc1ccccc1)O[C@@H]2C,/,.,20.9,.,/,.,.
COc1ccc(CN(CC#Cc2ccccc2)Cc2ccccc2)c(OC)c1,/,.,.,.,/,/,/
Cc1ccc(N(CC(=O)Nc2ccc3c(c2)OCCO3)S(=O)(=O)c2c(C)n[nH]c2C)cc1,.,.,20,.,.,.,.
COc1ccccc1C(=O)N1CCN(C(=O)[C@H]2O[C@@H](n3cnc(C(N)=O)n3)[C@H](O)[C@@H]2O)CC1,/,.,.,.,/,/,/

# Screens from PubChem BioAssay.
